Screens as filed in PubChem BioAssay.
Polio RdRp inh: poliovirus RdRp elongation inhibitors, primary screen, biochemical, fluorescence polarization, total intensity; Genome polyprotein (Poliovirus type 1 (strain Mahoney)), P03300; AID 588519, 2011; % elongation, % (compound at 16.7 µg/mL); hit rate 0.66% among 150,000; poliovirus polymerase elongation; stronger effect = lower value; in the data active means % elongation below about 90%
AID504770: growth inhibition of E. coli YBA685, primary screen, V. cholerae RctB inhibitors; hit rate 0.27% among 130,000; AID 504770, 2011; E. coli YBA685 rctB-dependent plasmid, OD600 growth, 3 h; stronger effect = lower value; z-score (no concentration beside the values); in the data active means z-score below about -2, passing the limit was not always enough
MenB inh: M. tuberculosis MenB inhibitors, primary screen, biochemical, absorbance; 1,4-dihydroxy-2-naphthoyl-CoA synthase (Mycobacterium tuberculosis (strain ATCC 25618 / …; AID 540299, 2011; inhibition, % (no concentration beside the values); hit rate 0.43% among 100,000; MenB enzyme assay, absorbance read-out; in the data active means inhibition above about 21%, passing the limit was not always enough
Target sequence (P9WNP5 whole entry, looked up): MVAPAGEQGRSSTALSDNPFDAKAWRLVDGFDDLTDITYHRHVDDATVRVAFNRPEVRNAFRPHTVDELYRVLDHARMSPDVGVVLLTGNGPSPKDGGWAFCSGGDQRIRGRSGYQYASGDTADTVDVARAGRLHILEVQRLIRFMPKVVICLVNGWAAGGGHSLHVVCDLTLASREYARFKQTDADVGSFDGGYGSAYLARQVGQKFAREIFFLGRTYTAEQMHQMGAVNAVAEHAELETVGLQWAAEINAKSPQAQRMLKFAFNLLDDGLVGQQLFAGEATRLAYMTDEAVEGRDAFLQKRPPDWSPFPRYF
Mtb MbtI inh: MbtI salicylate synthase inhibitors, primary screen, biochemical, fluorescence intensity | P9WFX0 | purified MbtI enzyme, fluorescence intensity read-out | inhibition, % (concentration not given with the values) | hit rate 0.89% among 100,000 | AID 493033, 2011; in the data active means inhibition mostly above about 56%, no sharp cut-off; inactive means mostly below about 77%
* hit, by the source's call; i = inactive; . = no result given; ! = a repeat was not active. The list is not random: actives were taken first. Their share in the collection is about 1.5%.

SMILES | Polio RdRp inh | AID504770 | MenB inh | Mtb MbtI inh
CCN1CCN(Cc2ccc(NC(=O)c3cn(-c4cccc(OC)c4)c(=O)c4ccccc34)cc2)CC1 | 100.0 | -1.1 | -10.7 | -12.9
CC(C(=O)N(C)c1ccccc1)N1CCN(c2ccc(C(F)(F)F)cn2)CC1 (stereo not given) | 103.0 | -0.15 | -5.9 | -10.2
Cc1cc2c(c(SCC(=O)c3ccccc3)n1)C(=O)OC2 | . | -0.75 | . | -5.8
O=C(O)C1C2C=CC3(CN(c4ccc(Cl)c(F)c4)C(=O)C13)O2 (stereo not given) | 100.0 | 1.95 | 8.1 | .
Nc1nc(N)c2[nH]c(C3CCCCC3)nc2n1 | 79.0* | -1 | -6.2 | 79.2
c1ccc2oc(SCCSc3nc4ccccc4o3)nc2c1 | 106.0 | 0 | -0.8 | .
CC(C)OCC(O)CN (stereo not given) | 102.0 | 1.95 | 32.2* | -1.4
CC1(C)Cc2ccccc2C2=NNC(=O)C2=N1 | 84.0* | -0.75 | 6.5 | 4.9
COC(=O)/C=C/S(=O)(=O)c1ccc(NC(C)=O)cc1 | 104.0 | -1.15 | -12.4 | 67.0*
CC1(C)CC(=O)c2c(nn(-c3ccccc3)c2N)C1 | 99.0 | -1.2 | -1.7 | -8.2
CCn1nccc1C(=O)O | 98.0 | 0.5 | -0.5 | -8.2
CCc1ccc(S(=O)(=O)/N=C2\C=CC(=O)c3ccccc32)cc1 | 74.0* | 1.65 | -41.1 | 64.1
CC1=CC(=NC(=O)c2ccco2)C(C)=CC1=O | 102.0 | 0.4 | -15.7 | 100.1*
CC(C)(C)C1=Nn2c(nnc2-c2ccccc2)SC1 | 93.0 | -0.4 | -1.0 | 64.5*
COC(=O)C1C(O)=C(C=Nc2ccccc2)C(=O)CC1(C)C (stereo not given) | 101.0 | 0.6 | 33.8* | 30.9
COc1ccc(CC(CN)c2ccccc2)cc1 (stereo not given) | 102.0 | 1.05 | 36.0* | 1.2
c1ccc(-c2nc(N3CCCCC3)c3ccccc3n2)cc1 | 101.0 | -0.15 | 32.8* | 55.0
Cn1cnc(S(=O)(=O)N(Cc2ccccc2)Cc2ccccc2N2CCC(C(=O)O)CC2)c1 | 86.0* | -0.4 | 3.7 | -11.8
Cc1cc(N)c(O)cc1C | 109.0 | -1.1 | -128.6 | 100.2*
CN(C)C1(CNCc2nc3ccccc3c(=O)[nH]2)CCCCC1 | 95.0 | 0.35 | -43.0 | 18.9
Cc1ccc(C(=O)CSc2cccc[n+]2[O-])cc1 | 100.0 | 1.9 | . | 69.3*
CSc1nc2ccc(S(=O)(=O)Nc3ccccc3C)cc2s1 | 100.0 | 1.35 | -6.8 | 2.3
Cc1ccc(N2CCN(C(=O)Nc3cn(CC(C)C)c(=O)c4ccccc34)CC2)c(C)c1 | 68.0* | . | . | .
COCc1nnc(NC(=O)C2CCN(C(=O)c3ccco3)CC2)s1 | 93.0 | 0.7 | -2.1 | 92.3*
O=C(Oc1cccc2cccnc12)c1cccc(F)c1 | . | -1.45 | . | -2.8
SMILES | Polio RdRp inh | AID504770 | MenB inh | Mtb MbtI inh
CCOc1ccccc1NC(=O)CS | 98.0 | 1.05 | -140.3 | 82.9*
CC1=NN(c2ccccc2)C(=O)C1C(=O)O (stereo not given) | 102.0 | 1.3 | -23.2 | -2.8
CCOc1ccccc1NC(=O)c1ccc(C(=O)Nc2ccccc2OCC)cc1 | 108.0 | . | . | .
Cc1nc(-c2cc(C#N)c(SCCNS(=O)(=O)c3ccc(C(C)(C)C)cc3)nc2C)cs1 | 115.0 | 0.15 | -22.0 | -2.4
COc1ccccc1CC(=O)Nc1cccc(C)n1 | 100.0 | 0.25 | 39.8* | 0.6
CC(NC(=O)Cn1[nH]c(=O)c2ccccc2c1=O)c1ccc(-n2ccnc2)cc1 (stereo not given) | 97.0 | -0.3 | -9.1 | -3.5
Cc1ccc(-c2nnc(SCCC(=O)N3CCOCC3)o2)cc1 | 99.0 | -0.2 | 28.3* | 9.6
N#Cc1nccnc1S(=O)(=O)c1cccs1 | . | -7.85* | . | .
Cc1c(Cl)sn(-c2ccc(Cl)cc2)c1=O | 101.0 | -5.75* | 7.0 | 100.6*
CC1=C(C(=O)Nc2ccccc2)C(c2ccco2)C(C#N)=C(SCC(=O)Nc2ccccc2)N1 (stereo not given) | 102.0 | -0.4 | 39.4* | 16.9
OCCN(CCO)c1ncnc2sc3c(c12)CCCC3 | . | 1.95 | . | .
COC(=O)NC(Nc1sc2c(c1C(N)=O)CCC2)(C(F)(F)F)C(F)(F)F | 104.0 | 0.4 | -17.6 | 6.9
CCN1CCN(CCC(=O)Nc2ccc(-c3ccccc3)cc2)CC1 | 100.0 | -0.4 | . | 13.6
CN(C)C(=O)CCCc1nc(-c2ccc(Cl)cc2)no1 | 104.0 | -2.4* | -18.5 | -7.6
Cc1ccc(N2C(=O)N(c3ccccc3)C(=N)C2=S)cc1Cl | 68.0* | -0.95 | 1.6 | 45.1
Cc1sc2ncnc(N)c2c1C | 67.0* | 1.65 | -15.4 | i
COc1ccc(OC)c(CNCCCO)c1 | 102.0 | -0.25 | 2.0 | 8.0
COc1ccccc1NC(=O)CSC(=O)c1ccccc1 | 101.0 | 0.1 | . | 87.4*
CCOc1ccc(NC(=O)CC2Oc3ccccc3NC2=O)cc1 (stereo not given) | 103.0 | -1.05 | -26.1 | -13.7
COc1cc(CC(=O)Nc2cc(Cl)ccc2Sc2nncn2C)cc(OC)c1OC | 103.0 | 0.7 | -25.0 | 13.7
COc1ccc(C2C(C(=O)O)c3ccccc3C(=O)N2Cc2ccc(Cl)cc2)cc1 (stereo not given) | 103.0 | 0.45 | 5.1 | 4.8
CCCCC1C(=O)N(c2ccccc2)N(c2ccc(O)cc2)C1=O (stereo not given) | 101.0 | 0.35 | -9.7 | 84.0*!
CC1=NN(c2ccccc2)C(=S)/C1=C\N1CCCCC1 | 104.0 | 0.75 | -39.8 | 97.6*
CCc1nc2ccc(NC(C)=O)cc2c(=O)n1Cc1ccccc1 | 104.0 | -0.3 | -18.2 | 3.8
Cc1ccccc1CS(=O)(=O)CC1Nc2cc(C(=O)O)ccc2NC1=O (stereo not given) | . | 1 | . | 23.6
SMILES | Polio RdRp inh | AID504770 | MenB inh | Mtb MbtI inh
C=CCN=C(SCc1ccccc1)N1CCCC1 | 101.0 | 1.6 | -52.1 | .
N#C/C(C(=O)N1CCCCC1)=C(/S)Nc1ccccc1 | 99.0 | 0.3 | -17.1 | 70.9*
COc1ccc(CCNC(=O)c2ccc3c(c2)N(Cc2cccc(C)c2)C(=O)c2ccccc2S3(=O)=O)cc1OC | 82.0* | . | . | .
O=C(NC(N1CCOCC1)(C(F)(F)F)C(F)(F)F)c1ccccc1 | 104.0 | -0.45 | -4.4 | .
O=C(/C=C(\O)c1ccc(Cl)cc1)C(F)(F)F | 103.0 | -4.3* | 0.4 | 36.2
CCSc1nc2ccccc2[nH]1 | . | 0.25 | . | .
O=C(NC(=O)c1ccccc1Cl)OCc1cccc(Oc2ccccc2)c1 | 102.0 | -0.05 | 3.1 | -13.2
NC(=S)NN=C1C2CC3CC(C2)CC1C3 | 82.0* | -0.85 | -19.8 | 50.8
CC1=CC(=O)c2ccccc2C1=O | 99.0 | 0.65 | -6.0 | 10.0
CCOC(=O)c1ccc(NC(=O)c2cnc3c(-c4ccc(F)cc4)c(C)nn3c2C)cc1 | 51.0* | . | . | .
Cc1ccc2oc(-c3ccccc3C(=O)O)cc(=O)c2c1 | . | -0.4 | . | .
O=C(c1ccccc1)N1CCC(O)(c2cccnc2)CC1 | 101.0 | -0.2 | -19.1 | 0.5
N#CC1=C2SCN(C3CCCCC3)CN2C(=O)CC1c1c(F)cccc1Cl (stereo not given) | 69.0* | . | . | .
Cc1cccc(N2CCN(C(=O)Nc3cn(CC(C)C)c(=O)c4ccccc34)CC2)c1C | 98.0 | . | . | .
N=C1SCC(=O)N1c1nccs1 | 102.0 | -4.6* | -13.4 | .
COc1ccc(NC(=O)N2CCCC(C(N)=O)C2)cc1 (stereo not given) | 105.0 | -0.25 | -22.1 | -20.0
